Measurements taken from PubChem BioAssay (NCATS).
Where “and” joins values, the source holds several entries; their conditions need not be identical. Equal values may be shown once. Results filed as inconclusive are left out. Some compounds were tested as several samples or in several runs, with calls that do not always agree. Calls of active or inactive are those of the source. The call rests on the fitted dose curve; in most records, active means well fitted curve in the direction sought with a large enough effect; inconclusive means small, poorly fitted or top-dose-only effect, or another doubt; inactive means no such curve, though single readings can be large; an effect the other way counts as inactive or inconclusive.

Tests used:
TAB165 = experiment: qHTS profiling for inhibitors of Plasmodium falciparum proliferation (AID 504749); further: nearly all actives have a fitted effect of over 60% in size; conditions: P. falciparum in erythrocytes, SYBR Green DNA, 72 h; series mostly up to 28.7 µM
Summary of the method: (§1)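 Quantitative HTS: compounds pinned into medium, infected erythrocytes added (0.3% parasitemia, 2.5% hematocrit), 72 h culture at 37 C under 5% CO2. Saponin/Triton lysis with SYBR Green I, overnight RT, then fluorescence read.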

W2 = experiment: as above; conditions: P. falciparum in erythrocytes, SYBR Green DNA, 72 h; series mostly up to 28.7 µM
Summary of the method: as §1

HEK293 = experiment: Cytotoxic Profiling of Annotated Libraries Using Quantitative High-Throughput Screening (AID 1296008); conditions: Five cell lines viability, CellTiter-Glo ATP luminescence, 48-72 h; max response: stronger effect = lower value; further: nearly all actives have a fitted effect of over 60% in size; on max response: on the % scale 0 is the no-effect control and ±100 the full control effect
Summary of the method: (§2)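 Compounds were pin-transferred onto cells and incubated 48 or 72 hr at 37 degree Celsius, 95% humidity. CellTiter-Glo was added, plates sat 10 min at room temperature, then ATP-coupled luminescence was imaged as the viability read-out.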

HaCat [1] = experiment: as above; conditions: Five cell lines viability, CellTiter-Glo ATP luminescence, 48-72 h; max response: stronger effect = lower value
Summary of the method: as §2

KB-3-1 = experiment: as above; conditions: Five cell lines viability, CellTiter-Glo ATP luminescence, 48-72 h; max response: stronger effect = lower value
Summary of the method: as §2

NIH3T3 [2] = experiment: as above; conditions: Five cell lines viability, CellTiter-Glo ATP luminescence, 48-72 h; max response: stronger effect = lower value
Summary of the method: as §2

MCC-13 = experiment: qHTS assay to identify novel small-molecules to repurpose for Merkel cell carcinoma treatment (AID 1296009); conditions: MCC and control cell lines, CellTiter-Glo viability, 72 h; series mostly up to 46 µM; further: nearly all actives have a fitted effect of over 60% in size
Summary of the method: (§3)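 Viability readout: ATP luminescence (CellTiter-Glo) after 72 hr drug exposure at 37 degree celsius. Dose-response format was 8 points for NPC and 11 points for MIPE; data normalized to in-plate controls.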

WaGa = experiment: as above; conditions: MCC and control cell lines, CellTiter-Glo viability, 72 h; series mostly up to 46 µM
Summary of the method: as §3

CAOV3 = experiment: Primary qHTS to identify gynecologic anti-cancer compounds using libraries of approved drugs and bioactive compounds (AID 1345084); conditions: Gynecologic cancer cell panel viability, ATPlite luminescence, 48 h; series mostly up to 57.5 µM; further: nearly all actives have a fitted effect of over 55% in size
Summary of the method: (§4)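 Cells, 1,000 per well, plated 16 h, then exposed 48 h at 37 C to compounds. Viability by ATPlite luminescence after 15 min at room temperature.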

CASKI = experiment: as above; conditions: Gynecologic cancer cell panel viability, ATPlite luminescence, 48 h; series mostly up to 57.5 µM
Summary of the method: as §4

Es-2 = experiment: as above; conditions: Gynecologic cancer cell panel viability, ATPlite luminescence, 48 h; series mostly up to 57.5 µM
Summary of the method: as §4

CRL-7250 = normal cell line; experiment: Cytotoxic Profiling of Annotated Libraries Using Quantitative High-Throughput Screening (AID 1296008); conditions: Five cell lines viability, CellTiter-Glo ATP luminescence, 48-72 h; max response: stronger effect = lower value; further: nearly all actives have a fitted effect of over 60% in size; on max response: on the % scale 0 is the no-effect control and ±100 the full control effect
Summary of the method: as §2

HACAT [3] = experiment: qHTS assay to identify novel small-molecules to repurpose for Merkel cell carcinoma treatment (AID 1296009); conditions: MCC and control cell lines, CellTiter-Glo viability, 72 h; further: nearly all actives have a fitted effect of over 60% in size
Summary of the method: as §3

MKL-1 = experiment: as above; conditions: MCC and control cell lines, CellTiter-Glo viability, 72 h; series mostly up to 46 µM
Summary of the method: as §3

MKL-2 = experiment: as above; conditions: MCC and control cell lines, CellTiter-Glo viability, 72 h; series mostly up to 46 µM
Summary of the method: as §3

NIH3T3 [4] = experiment: as above; conditions: MCC and control cell lines, CellTiter-Glo viability, 72 h; at 44.8 µM (top of the series) unless noted
Summary of the method: as §3

UISO = experiment: as above; conditions: MCC and control cell lines, CellTiter-Glo viability, 72 h; series mostly up to 46 µM
Summary of the method: as §3

HEK293T = experiment: as above; conditions: MCC and control cell lines, CellTiter-Glo viability, 72 h; at 44.8 µM (top of the series) unless noted
Summary of the method: as §3

C33A = experiment: Primary qHTS to identify gynecologic anti-cancer compounds using libraries of approved drugs and bioactive compounds (AID 1345084); conditions: Gynecologic cancer cell panel viability, ATPlite luminescence, 48 h; series mostly up to 57.5 µM; further: nearly all actives have a fitted effect of over 55% in size
Summary of the method: as §4

MCC-26 = experiment: qHTS assay to identify novel small-molecules to repurpose for Merkel cell carcinoma treatment (AID 1296009); conditions: MCC and control cell lines, CellTiter-Glo viability, 72 h; series mostly up to 46 µM; further: nearly all actives have a fitted effect of over 60% in size
Summary of the method: as §3

[5] = at 44.8 µM (top of the series) unless noted
Potency means the concentration at half of the fitted maximal effect.

CNC(=O)c1cc(Oc2ccc(NC(=O)Nc3ccc(Cl)c(C(F)(F)F)c3)cc2)ccn1
inactive: max response (HaCat [1]) -11.7% and -12.9% | Potency (MCC-13) | Potency (CAOV3) | Potency (CASKI) | Potency (Es-2)
active: Potency (TAB165) 5.62 µM | Potency (W2) 15.1 µM | Potency (HEK293) 7.43 µM and 5.8 µM | Potency (KB-3-1) 14.8 µM and 6.51 µM | Potency (NIH3T3 [2]) 23.5 µM | Potency (WaGa) 23.7 µM

N=C(N)c1ccc(OCCCCCOc2ccc(C(=N)N)cc2)cc1
inactive: Potency (CAOV3) | Potency (CASKI) | Potency (Es-2)
active: Potency (TAB165) 0.501 µM | Potency (W2) 0.478 µM

CCN(CC)CC#CCOC(=O)C(O)(c1ccccc1)C1CCCCC1 (centres undefined)
inactive: outcome (CRL-7250) | outcome (HaCat [1]) | max response (KB-3-1) 11.1% and 9.45% | outcome (NIH3T3 [2]) | outcome (HACAT [3]; [5]) | Potency (MCC-13) | Potency (MKL-1) | Potency (MKL-2) | outcome (NIH3T3 [4]) | Potency (UISO) | Potency (WaGa)

NC(=O)c1cccnc1
inactive: Potency (TAB165) | Potency (W2) | outcome (HACAT [3]; [5]) | outcome (HEK293T) | Potency (MCC-13) | Potency (MKL-1) | Potency (MKL-2) | Potency (UISO) | Potency (WaGa) | Potency (C33A) | Potency (CASKI) | Potency (Es-2)

Nc1[nH]c(=O)ncc1F
inactive: Potency (TAB165) | Potency (W2) | Potency (C33A) | Potency (CAOV3) | Potency (CASKI) | Potency (Es-2)

CC(C)(C#N)c1cc(Cn2cncn2)cc(C(C)(C)C#N)c1
inactive: Potency (TAB165) | Potency (W2) | Potency (MCC-13) | Potency (MKL-1) | Potency (MKL-2) | Potency (UISO) | Potency (WaGa) | Potency (C33A) | Potency (CAOV3) | Potency (CASKI) | Potency (Es-2)

Cc1nnc(NS(=O)(=O)c2ccc(N)cc2)s1
inactive: Potency (TAB165) | Potency (W2) | Potency (C33A) | Potency (CAOV3) | Potency (CASKI) | Potency (Es-2)

CCOC(=O)c1ccc(C#Cc2ccc3c(c2)C(C)(C)CCS3)nc1
inactive: max response (CRL-7250) -0.581% and -12.4% | outcome (HaCat [1]) | max response (KB-3-1) 5.71% and 0.466% | max response (NIH3T3 [2]) -3.55% | outcome (NIH3T3 [2]) | outcome (HACAT [3]; [5]) | Potency (MCC-13) | Potency (MCC-26) | Potency (MKL-1) | outcome (NIH3T3 [4]) | Potency (UISO) | Potency (WaGa) | Potency (C33A) | Potency (CAOV3) | Potency (CASKI) | Potency (Es-2)

CC(=O)Oc1ccccc1C(=O)Nc1ncc([N+](=O)[O-])s1
inactive: Potency (TAB165) | max response (HEK293) -13.9% | outcome (HaCat [1]) | max response (KB-3-1) -5.17% and -18.8% | outcome (NIH3T3 [2]) | outcome (HACAT [3]; at 44.8 µM (top of the series)) | outcome (HACAT [3]; at 92 µM (top of the series)) | Potency (MCC-13) | Potency (MKL-1) | outcome (NIH3T3 [4]) inactive [at 92 µM] | Potency (C33A) | Potency (CAOV3) | Potency (CASKI)
inactive and 16.8 µM (active): Potency (WaGa)

Cc1onc(-c2ccccc2Cl)c1C(=O)N[C@@H]1C(=O)N2[C@@H]1SC(C)(C)[C@@H]2C(=O)O
inactive: Potency (C33A) | Potency (CAOV3) | Potency (CASKI) | Potency (Es-2)

O[C@@H](CNC[C@H](O)[C@H]1CCc2cc(F)ccc2O1)[C@@H]1CCc2cc(F)ccc2O1
inactive: Potency (MCC-13) | Potency (MCC-26) | Potency (WaGa)
active: Potency (KB-3-1) 20.9 µM | Potency (MKL-2) 26.4 µM | Potency (UISO) 23.7 µM

CCc1c2c(nc3ccc(OC(=O)N4CCC(N5CCCCC5)CC4)cc13)-c1cc3c(c(=O)n1C2)COC(=O)[C@]3(O)CC
inactive: Potency (TAB165) | max response (KB-3-1) 43.3%
active: Potency (HEK293) 7.5 µM and 1.05 µM | Potency (HaCat [1]) 23.7 µM and 4.18 µM | Potency (NIH3T3 [2]) 14.8 µM | Potency (MKL-1) 1.88 µM and 1.87 µM | Potency (MKL-2) 944 nM and 296 nM | Potency (UISO) 0.833 µM | Potency (WaGa) 422 nM and 662 nM | Potency (Es-2) 14.1 µM

COc1cc(NCc2ccc3nc(N)nc(N)c3c2C)cc(OC)c1OC
active: Potency (TAB165) 1.12 µM | Potency (W2) 0.301 µM | Potency (HEK293) 4.18 µM and 53.1 nM | Potency (HaCat [1]) 1.06 µM | Potency (KB-3-1) 3.32 µM and 326 nM | Potency (NIH3T3 [2]) 3.72 µM and 66.8 nM | Potency (MKL-1) 29.6 µM | Potency (MKL-2) 18.7 µM | Potency (WaGa) 2.96 µM and 94.4 nM
inactive: Potency (MCC-13) | Potency (MCC-26) | Potency (CAOV3)
